AF4-AF9 inh – MLL-AF4/AF9 protein interaction inhibition; inhibition, % at 10 µM; AlphaScreen, biotin-AF4 peptide binding to FLAG-AF9; hit rate 0.47% among 350,000;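 active = every replicate reaching a set inhibition limit, whatever the replicate mean, cut at about 25% in these data; inconclusive = mean inhibition reaches that limit but some replicates miss it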;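 also: 0% = plate neutral control median and 100% = total signal loss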
Target sequence (P42568 whole entry, looked up): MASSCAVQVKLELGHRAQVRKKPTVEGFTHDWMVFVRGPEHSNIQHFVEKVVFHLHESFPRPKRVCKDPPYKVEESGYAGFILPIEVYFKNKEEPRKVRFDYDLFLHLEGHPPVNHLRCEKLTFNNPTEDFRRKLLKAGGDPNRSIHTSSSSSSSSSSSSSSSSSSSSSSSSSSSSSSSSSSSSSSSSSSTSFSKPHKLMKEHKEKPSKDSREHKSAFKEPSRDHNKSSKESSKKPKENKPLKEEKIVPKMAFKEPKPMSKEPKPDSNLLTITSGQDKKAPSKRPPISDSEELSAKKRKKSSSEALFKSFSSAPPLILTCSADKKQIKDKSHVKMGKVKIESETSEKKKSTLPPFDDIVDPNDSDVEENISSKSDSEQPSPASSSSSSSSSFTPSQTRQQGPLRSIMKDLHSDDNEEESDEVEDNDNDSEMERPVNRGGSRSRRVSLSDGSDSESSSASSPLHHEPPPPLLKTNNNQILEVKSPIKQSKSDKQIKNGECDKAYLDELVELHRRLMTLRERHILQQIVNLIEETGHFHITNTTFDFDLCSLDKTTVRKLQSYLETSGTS
rRNA inh HTS – inhibits bacterial ribosomal RNA function over humanized ribosomes | E. coli WT GFP vs humanized-ribosome RFP mutants, fluorescence, 24 h; active compounds read low; DMSO median 0, no signal -100 | GFP signal change (wild-type ribosome), % (concentration not given with the values) | hit rate 1.6% among 350,000;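 active = significant combined selectivity score with lowered wild-type GFP, culture density cut under 30%, mutant RFP and density less affected; inactive = any of these conditions unmet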
MITF act – activators of MITF-driven TRPM1 promoter activity in SK-MEL-5 cells. SK-MEL-5 TRPM1-promoter luciferase, 24 h; % of positive control, neutral wells = 0. activation, % at 12.5 µM. hit rate 0.75% among 300,000. AID 588334;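 active = mean activation of at least 80% with every replicate also reaching 80%; inconclusive = mean reaches 80% but some replicate falls short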;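 also: 0% = neutral control wells and 100% = parthenolide positive control wells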
esBAF inh – blocks esBAF chromatin remodeling in mouse ES cells; Bmi1-luciferase knock-in reporter, 24 h; 100% = twice the neutral-well signal; reporter increase, % at 12.5 µM; hit rate 2% among 350,000; AID 602393; in the data active = activation above about 40%; inconclusive = no clear call, values can overlap the other calls;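 also: 0% = median of the plate's neutral control wells and 100% = double that signal; a rise in the Bmi1 reporter signal indicates esBAF inhibition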
Wnt bcat act – activates Wnt/beta-catenin signaling in a reporter cell assay | activator, plate reader | activation, % at 9.35 µM | hit rate 1.2% among 300,000 | AID 743398; in the data active = activation above about 30%, passing the limit was not always enough; inconclusive = no clear call, values can overlap the other calls;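 also: 0% = neutral control wells and 100% = positive control wells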
* hit, by the source's call; ? = inconclusive; . = no result shown; ! = repeats disagree. Most compounds without a hit are left out; they make up all but 3.7% or so of the library.

SMILES	AF4-AF9 inh	rRNA inh HTS	MITF act	esBAF inh	Wnt bcat act
Cn1c(SCc2ccccc2)nc(N)c(N=O)c1=O	-0.9	-20.5*	.	.	8.5
Cc1ccccc1CN1C(=O)c2ccccc2Sc2ccc(C(=O)NCCN3CCOCC3)cc21	7.7	-1.8	-4.8	-0.3	5.8
C[C@@H]1CN([C@H](C)CO)C(=O)c2cc(NC(=O)C3CC3)ccc2O[C@H]1CN(C)C(=O)Nc1ccc(C(F)(F)F)cc1	-3.0	-7.4	.	3.8	.
COc1ccc(NC(=O)Nc2ccc(N3CCOCC3)c3nonc23)c(OC)c1	0.2	7.0	9.5	.	-1.0
CC(=O)[C@H]1CCC2C3CC=C4C[C@@H](O)CC[C@]4(C)C3CC[C@@]21C (stereo partly drawn)	6.3	3.9	8.6	0.1	-3.3
COc1cccc(/C=C2\SC(=S)N(C(Cc3ccccc3)C(=O)O)C2=O)c1 (stereo not drawn)	-3.5	-13.4	0.9	.	0.1
O=C(O)c1ccccc1C(=O)Nc1cc(-c2ccccc2)[nH]n1	0.4	2.5	-3.5	-4.6	-3.5
CC(=NNC(=O)c1ccncc1)c1ccccc1O	-6.7	-30.1*	-33.0	.	-3.5
COc1ccc(Cn2c(=O)c3[nH]cnc3n(-c3ccc(C)cc3)c2=O)cc1	0.9	-20.4*	-2.5	1.7	1.1
O=C(NNc1cccc(Cl)n1)c1ccc(Cl)cc1Cl	.	-3.4	.	52.5*	.
c1ccc(-c2noc(C3CCCCC3)n2)nc1	.	.	71.8	1.2	36.2*
O=C(/C=C/c1cccc2ccccc12)N1CCOCC1	0.0	11.1	46.0	.	37.2*
O=C(c1ccccc1)N1CC(=O)N2[C@H](C1)[C@H](c1ccc(-c3ccccc3)cc1)[C@@H]2CO	8.6	-1.0	.	.	.
CNC[C@@H]1OCCCC[C@H](C)Oc2ccc(NS(=O)(=O)c3ccc(C)cc3)cc2C(=O)N([C@H](C)CO)C[C@H]1C	-3.9	5.7	.	54.8*	.
CCCn1c(=O)c(C(=O)Nc2cccc(C)n2)c(O)c2ccccc21	-33.9	10.8	1.5	50.3*	1.9
O=C(NC1CCC(=O)N(CCSc2ccccc2)CC1)OCc1ccccc1 (stereo not drawn)	-3.2	-10.1	0.2	18.4	-8.3
Cc1c(OCC(N)=O)ccc2c(-c3ccccc3)cc(=O)oc12	-2.3	1.5	6.3	1.7	0.7
Cc1cc(N=Nc2ccc(Cl)cc2)cc(CN2CCCC2)c1O	48.9*	-7.7	7.5	-0.5	2.9
C=CCn1c(-c2cc3c(s2)CCC(CC)C3)n[nH]c1=S (stereo not drawn)	-1.3	-38.1*	12.6	.	-0.8
Cc1ccc(CNC(=O)COC(=O)C2CCN(S(=O)(=O)c3cccs3)CC2)cc1	-0.9	-16.4	-2.5	2.3	95.8*
COc1ccc(-c2cc(-c3ccc(Cl)cc3)n[nH]2)c(O)c1	0.8	-35.0	121.9*	.	41.1*
NNc1nc2c(-c3ccc(F)cc3)nnn2c2ccccc12	1.7	-16.6*	42.6	33.2	39.0*
CC(C)c1nc(C(=O)N2CCc3c([nH]c4ccccc34)C2c2ccccn2)cs1 (stereo not drawn)	11.6	-30.4	-9.1	.	-2.4
O=[N+]([O-])c1ccc2c(c1)CO[C@@]21O[C@H](CCO)C[C@H](O)[C@H]1O	-1.5	16.8	.	-4.4	-3.3
OC[C@H]1O[C@@H](c2nc(-c3ccc(Br)cc3)no2)C[C@@H]1O	0.3	-1.9	.	29.7	26.7
SMILES	AF4-AF9 inh	rRNA inh HTS	MITF act	esBAF inh	Wnt bcat act
COc1cc(/C=N/NC(=O)c2sc3ccccc3c2Cl)ccc1OC(=O)c1ccc([N+](=O)[O-])cc1	8.4	8.3	17.8	-5.9	6.0
COc1cccc(NC(=S)NCc2ccncc2)c1	-17.2	13.4	11.5	.	1.7
O=C(NCC(=O)N1CCCC1)c1ccccc1F	-2.1	2.9	38.0	47.7*	-3.7
O=C(/C=C/c1ccc([N+](=O)[O-])cc1)NCc1cccs1	.	.	30.8	11.9	1.8
Cc1ccccc1CN1C(=O)c2ccccc2Sc2ccc(C(=O)O)cc21	-1.8	-34.5*	-2.5	0.8	-1.2
O=C(COC(=O)[C@H](Cc1ccccc1)NC(=O)c1ccco1)Nc1ccccc1OC(F)F	1.9	-1.1	-0.6	-2.3	-2.8
Cc1ccc(S(=O)(=O)NNC(=O)c2cccc(O)c2)cc1	48.3*	11.7	4.6	3.6	0.4
Cn1c(C(=O)O)c(CC(=O)Nc2ccccc2F)c2ccccc21	.	.	-10.9	-1.7	.
Cc1onc(-c2ccccc2)c1C(=O)NNC(=S)NC(=O)c1ccc2c(c1)OCO2	-6.4	-40.5*	.	.	1.3
C[C@H](CO)N1C[C@H](C)[C@H](CN(C)Cc2ccc3c(c2)OCO3)OCCCC[C@H](C)Oc2ccc(NC(=O)Nc3ccc4c(c3)OCO4)cc2C1=O	20.1	-22.3	.	-3.9	.
COc1cccc(OCc2cc(C(=O)N3CCN(c4ccccc4O)CC3)no2)c1	0.3	-4.1	96.5*	48.7*	25.6
CC(O)C(NS(=O)(=O)c1ccc(Cl)cc1)C(=O)OCCOc1ccc(F)cc1 (stereo not drawn)	-0.9	-7.2	.	-1.3	45.4*
CCCCc1nc2cc(C(=O)N3CCCC3)ccc2o1	-10.8	4.4	10.9	34.5	10.0
CC(=O)c1ccc(NC(=O)c2ccc(C)c(Br)c2)cc1	-2.3	0.1	67.8	.	69.2*
Cc1ccc(N2C(=O)c3cccc4c([N+](=O)[O-])ccc(c34)C2=O)c2cccnc12	3.0	5.7	-74.3	-18.3	40.9*
CCOC(=O)c1ccc(NC(=O)Nc2ccc(F)cc2)cc1	.	.	65.8	.	29.8
COc1ccc2c3c(n(C)c2c1)[C@@H](CO)NCC31CN(Cc2ccncc2)C1	.	-0.1	.	.	.
COc1ccc(Nc2nc(C)c3ccccc3n2)cc1	.	.	60.2	75.4*	.
CN(C)CCNc1nc(S(=O)(=O)c2ccccc2)c(Cl)s1	0.3	4.0	2.0	.	-1.8
CCOc1ccccc1C(=O)N[C@H](C(=O)OCc1csc(CC(=O)Nc2ccc(C)cc2)n1)C(C)C	-1.6	-3.0	-8.1	.	-1.3
CCOc1ccc2nc(SCC(=O)c3cccs3)sc2c1	.	.	.	90.0*	49.7*
C[C@H](O)C#Cc1cnc2c(c1)C(=O)N([C@H](C)CO)C[C@@H](C)[C@H](CN(C)CC1CCOCC1)O2	-2.4	0.9	.	-3.6	.
COc1cccc(C(C(=O)NC(C)(C)C)N(CCc2ccccc2)C(=O)CCC(=O)Nc2cc(C)on2)c1OC (stereo not drawn)	2.2	1.0	1.8	0.3	-1.6
Cc1cc(NC(=O)CSc2nc3c(c(=O)n2Cc2ccccc2)SC(C)C3)no1 (stereo not drawn)	-0.3	2.5	21.0	46.3*	2.7
COc1ccc(/C(C)=N/NC(=O)c2ccccc2OCc2ccccc2)c(OC)c1	4.5	-33.4	45.1	49.7*	.
SMILES	AF4-AF9 inh	rRNA inh HTS	MITF act	esBAF inh	Wnt bcat act
Cc1cc(NCc2ccccn2)n2ncc(-c3ccc(Cl)cc3)c2n1	-1.2	16.2	.	.	?
CCS(=O)(=O)c1ccc2oc(Nc3ccc(OC)c(OC)c3)nc2c1	7.6	-9.1	13.2	1.8	-1.0
O=C(Nc1ccc2c3c(cccc13)CC2)c1ccco1	.	.	34.2	26.8	.
CN(C)c1ccc2c(c1)[C@H]1C[C@@H](CC(=O)NCc3ccc(Oc4ccccc4)cc3)O[C@H](CO)[C@H]1O2	21.3	-11.8	.	.	.
COc1ccc(NC(=O)c2oc3ccccc3c2NC(=O)c2ccco2)cc1	6.3	-12.8	21.0	26.1	0.0
O=[N+]([O-])c1ccc(S(=O)(=O)NN=Cc2ccc3c(c2)OCO3)cc1	4.9	7.9	2.2	0.4	-2.4
Cc1ccc(O)c(CN(C)Cc2cc(C)ccc2O)c1	11.3	.	71.8	50.6*	24.9
COc1ccc(C2=Nc3ccccc3NC(=O)C2N(C(=O)c2cnc(C)cn2)c2ccc(N3CCOCC3)cc2)cc1 (stereo not drawn)	4.8	7.9	.	47.7*	1.8

Screening data from PubChem.
